In PubChem BioAssay (NCATS):
Inconclusive results are not listed. Activity calls are given as the source filed them. Unless noted, calls come from the whole dose curve; as a rule, active = well fitted curve in the direction sought with a large enough effect; inconclusive = small, poorly fitted or top-dose-only effect, or another doubt; inactive = no such curve, though single readings can be large; an effect the other way counts as inactive or inconclusive.

Columns and labels:
[1] = molecular target: Protein phosphatase 1D (Homo sapiens) (UniProt O15297); assay: RapidFire Mass Spectrometry qHTS Assay for Modulators of WT P53-Induced Phosphatase 1 (WIP1) (AID 1347424);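 note: amount of dephosphorylated VEPPL-S-QETFS peptide product formed by WIP1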; note: potency is the fitted concentration of half-maximal effect;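 for activity change, negative = inhibition: series mostly up to about 63 µM; plate controls were DMSO wells for no effect and GSK830371 inhibitor control at 10 µM for full effect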
Chain of Protein phosphatase 1D (Homo sapiens) (O15297 whole entry, looked up): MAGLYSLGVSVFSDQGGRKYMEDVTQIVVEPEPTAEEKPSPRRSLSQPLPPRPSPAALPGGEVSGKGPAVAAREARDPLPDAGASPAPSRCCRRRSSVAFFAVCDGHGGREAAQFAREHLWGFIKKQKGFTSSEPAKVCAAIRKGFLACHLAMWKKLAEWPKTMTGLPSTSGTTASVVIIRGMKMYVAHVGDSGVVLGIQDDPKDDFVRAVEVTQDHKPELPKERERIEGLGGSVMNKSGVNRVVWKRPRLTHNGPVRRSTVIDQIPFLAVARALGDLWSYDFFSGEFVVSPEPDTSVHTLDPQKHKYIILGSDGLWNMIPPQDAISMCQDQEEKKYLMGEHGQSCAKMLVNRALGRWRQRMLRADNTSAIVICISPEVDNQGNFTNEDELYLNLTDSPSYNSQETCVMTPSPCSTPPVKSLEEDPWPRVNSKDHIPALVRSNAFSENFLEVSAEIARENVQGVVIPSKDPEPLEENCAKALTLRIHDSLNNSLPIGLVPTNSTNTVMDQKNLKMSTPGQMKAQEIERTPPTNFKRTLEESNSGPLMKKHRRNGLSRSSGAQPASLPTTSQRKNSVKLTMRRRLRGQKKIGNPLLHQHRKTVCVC
Summary of the method: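 WIP1 (10 nM final) was preincubated 1 h at room temperature with compounds in Tris-HCl pH 7.5, 30 mM MgCl2, TCEP, EGTA, BSA; 2 uM VEPPL-pS-QETFS phosphopeptide was added for 5 min, quenched with formic acid, and dephosphorylated product quantified by RapidFire MS.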

[2] = Primary qHTS for inhibitors of La Crosse Virus (LACV) - induced cell death in SH-SY5Y cells (AID 1508616);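 note: top concentration of the series differs between compounds; 0% = infected DMSO wells and 100% = uninfected DMSO wells; higher means more rescue of cells from virus-induced death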
Summary of the method: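 Readout was luminescence from ATPLite 1step added after a 6-day LACV infection (0.01 MOI) of SH-SY5Y cells that had received pin-transferred compound 24 hr after seeding.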

[3] = molecular target: Calcium and integrin-binding protein 1 (Homo sapiens) (UniProt Q99828); assay: Primary qHTS for Identification of Calcium Integrin Binding Protein 1 (CIB1) Competitor (AID 1508620); note: potency is the fitted concentration of half-maximal effect;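 for activity change, negative = inhibition: GST tagged CIB1 binding a fluorescein labelled alphaIIb integrin peptide tracer; top concentration of the series differs between compounds; % is set by controls: 0 for no effect and ±100 for the full control effect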
Chain of Calcium and integrin-binding protein 1 (Homo sapiens) (Q99828 whole entry, looked up): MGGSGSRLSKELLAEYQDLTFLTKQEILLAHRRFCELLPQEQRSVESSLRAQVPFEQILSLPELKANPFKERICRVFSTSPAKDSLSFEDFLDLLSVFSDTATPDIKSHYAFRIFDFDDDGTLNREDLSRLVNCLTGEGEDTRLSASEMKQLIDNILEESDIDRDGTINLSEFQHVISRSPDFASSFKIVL
Summary of the method: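 Fluorescence polarization competition: CIB1-GST (1 uM final) preincubated with compound 15 min at room temperature, then FITC-labeled alphaIIb peptide (100 nM final) added for another 15 min. Polarization read at Ex 480/Em 540.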

[4] = Primary qHTS for small molecule stabilizers of the endoplasmic reticulum resident proteome: Secreted ER Calcium Modulated Protein (SERCaMP) assay (AID 1508630); note: % is set by controls: 0 for no effect and ±100 for the full control effect
Summary of the method: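 GLuc-SERCaMP-expressing SH-SY5Y cells, pretreated 16 h with compound, are challenged with thapsigargin to empty ER calcium stores; after 4 h, coelenterazine is added directly to the medium and luminescence is imaged.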

[5] = A High-Content qHTS Against Drug Library for the Identification of Small Molecules that Inhibit DYT1 Early Onset Primary Dystonia-Associated Cell Pathology (AID 1645839; calls by dose curve; note: potency is the fitted concentration of half-maximal effect; for % pathology change, negative = correction: series mostly up to about 46 µM)
Summary of the method: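 Readout: %pathology, the punctate EGFP-TorsinA distribution from imaging, as the primary channel and cell count as the toxicity counterscreen. HEK293 Flp-In cells expressing delE TorsinA were induced with tetracycline and treated with compound for 48 h.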

[6] = molecular target: Cytochrome P450 2D6 (Homo sapiens) (UniProt P10635); assay: Cytochrome P450 family 2 subfamily D member 6 (CYP2D6) small molecule antagonists: luciferase biochemical (cell-free) qHTS assay (AID 1645840; active = well fitted curve in the direction sought with a large enough effect in the repeat runs; an effect the other way counts as inactive or inconclusive; note: nearly all actives have a fitted effect of over 55% in size; note: potency is the fitted concentration of half-maximal effect; for activity change, negative = inhibition: series mostly up to about 57 µM; % is set by controls: 0 for no effect and ±100 for the full control effect)
Chain of Cytochrome P450 2D6 (Homo sapiens) (P10635 whole entry, looked up): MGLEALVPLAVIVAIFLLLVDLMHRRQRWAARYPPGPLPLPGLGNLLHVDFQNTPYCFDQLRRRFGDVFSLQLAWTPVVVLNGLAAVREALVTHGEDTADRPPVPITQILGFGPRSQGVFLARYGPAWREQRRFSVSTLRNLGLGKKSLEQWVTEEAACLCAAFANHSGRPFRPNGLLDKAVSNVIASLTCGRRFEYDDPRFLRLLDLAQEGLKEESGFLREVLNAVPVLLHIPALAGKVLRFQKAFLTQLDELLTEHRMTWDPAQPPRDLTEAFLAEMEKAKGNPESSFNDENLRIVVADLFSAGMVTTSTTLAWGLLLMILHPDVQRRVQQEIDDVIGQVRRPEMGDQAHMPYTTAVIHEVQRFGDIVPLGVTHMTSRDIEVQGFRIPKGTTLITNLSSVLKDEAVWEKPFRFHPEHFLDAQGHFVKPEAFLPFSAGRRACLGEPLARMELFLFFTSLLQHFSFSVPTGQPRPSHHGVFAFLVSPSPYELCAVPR
Summary of the method: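 P450-Glo luminescent screen: recombinant CYP2D6 enzyme–proluciferin substrate mix preincubated with compound 10 min at room temperature, then NADPH regeneration added for 1 h at room temperature. Detection reagent added for 20 min; luciferin light read as relative luminescence units.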

[7] = molecular target: Cytochrome P450 2C9 (Homo sapiens) (UniProt P11712); assay: Cytochrome P450 family 2 subfamily C member 9 (CYP2C9) small molecule antagonists: luciferase biochemical (cell-free) qHTS assay (AID 1645842; active = well fitted curve in the direction sought with a large enough effect in the repeat runs; an effect the other way counts as inactive or inconclusive; note: nearly all actives have a fitted effect of over 55% in size; note: potency is the fitted concentration of half-maximal effect; for activity change, negative = inhibition: series mostly up to about 57 µM; % is set by controls: 0 for no effect and ±100 for the full control effect)
Chain of Cytochrome P450 2C9 (Homo sapiens) (P11712 whole entry, looked up): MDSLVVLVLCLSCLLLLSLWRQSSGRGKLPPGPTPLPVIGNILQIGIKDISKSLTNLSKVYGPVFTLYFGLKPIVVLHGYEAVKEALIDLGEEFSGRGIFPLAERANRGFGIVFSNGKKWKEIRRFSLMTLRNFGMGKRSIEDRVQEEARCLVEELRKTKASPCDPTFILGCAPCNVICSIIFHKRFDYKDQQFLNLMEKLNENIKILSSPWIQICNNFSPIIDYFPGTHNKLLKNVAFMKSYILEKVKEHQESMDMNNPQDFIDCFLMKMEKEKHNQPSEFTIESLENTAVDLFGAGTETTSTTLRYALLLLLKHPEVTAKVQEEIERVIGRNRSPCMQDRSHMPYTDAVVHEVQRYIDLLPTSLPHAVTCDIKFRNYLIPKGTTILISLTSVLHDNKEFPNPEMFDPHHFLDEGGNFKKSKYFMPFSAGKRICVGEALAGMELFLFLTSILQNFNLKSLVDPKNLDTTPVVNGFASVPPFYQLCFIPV
Summary of the method: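 Luminescence, after 20 min with luciferin detection reagent, reflected CYP2C9 turnover during a 1 h NADPH-driven reaction at 37C. Enzyme-substrate mix contained 0.4% bovine serum albumin and was preincubated with compound 10 min at room temperature.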

[8] = molecular target: Protein phosphatase 1D (Homo sapiens) (UniProt O15297); assay: Rhodamine-PBP qHTS Assay for Modulators of WT P53-Induced Phosphatase 1 (WIP1) (AID 1347425); note: % of control where 0% means no effect
Summary of the method: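 Steps: enzyme with Rh-PBP sensor and compounds, room-temperature incubation of 1 hr, baseline read, addition of VEPPL-pS-QETFS (10 uM final), kinetic fluorescence reads at 525/598 nm. Activity equals final minus baseline signal.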

[9] = molecular target: Cytochrome P450 3A4 (Homo sapiens) (UniProt P08684); assay: Cytochrome P450 family 3 subfamily A member 4 (CYP3A4) small molecule antagonists: luciferase qHTS assay (AID 1645841; active = well fitted curve in the direction sought with a large enough effect in the repeat runs; an effect the other way counts as inactive or inconclusive; note: nearly all actives have a fitted effect of over 45% in size)
Chain of Cytochrome P450 3A4 (Homo sapiens) (P08684 whole entry, looked up): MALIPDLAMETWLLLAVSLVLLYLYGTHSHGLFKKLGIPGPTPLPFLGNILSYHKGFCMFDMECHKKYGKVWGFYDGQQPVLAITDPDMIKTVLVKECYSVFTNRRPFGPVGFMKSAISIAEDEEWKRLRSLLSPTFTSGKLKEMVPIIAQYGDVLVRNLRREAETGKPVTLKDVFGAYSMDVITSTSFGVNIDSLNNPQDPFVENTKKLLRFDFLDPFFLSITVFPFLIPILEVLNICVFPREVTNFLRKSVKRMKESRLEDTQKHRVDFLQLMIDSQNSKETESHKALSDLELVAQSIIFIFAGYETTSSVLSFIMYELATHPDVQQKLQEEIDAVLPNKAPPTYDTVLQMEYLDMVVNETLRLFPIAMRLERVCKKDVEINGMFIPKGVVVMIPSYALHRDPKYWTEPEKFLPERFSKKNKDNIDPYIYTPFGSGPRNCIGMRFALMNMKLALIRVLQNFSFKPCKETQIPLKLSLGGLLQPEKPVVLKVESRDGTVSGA
Summary of the method: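 P450-Glo CYP3A4 enzyme with proluciferin substrate was preincubated with DMSO-dissolved compounds for 10 min at room temperature. NADPH regeneration solution started a 1 h reaction. Detection reagent stopped it, and luminescence was read after 20 min.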

[10] = Cell Viability qHTS for small molecule stabilizers of the endoplasmic reticulum resident proteome (AID 1508629); conditions: cell viability counter-screen, 100 nM thapsigargin for final 4 h;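 note: potency is the fitted concentration of half-maximal effect; compound exposure about 46 h in total before the viability read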

CC(=O)Oc1ccc(C2(c3ccc(OC(C)=O)cc3)Oc3ccccc3NC2=O)cc1
active: Potency [5] 12.6 µM | Potency [7] 1.74 µM
inactive: Potency [1] | outcome [2] | Potency [3] | Potency [4] | Potency [6]

CO[C@@]1(NC(=O)CSC[C@@H](N)C(=O)O)C(=O)N2C(C(=O)O)=C(CSc3nnnn3C)CS[C@@H]21
inactive: outcome [8] | outcome [2] | Potency [3] | Potency [6] | Potency [9] | Potency [7]

COc1ccc(OC(=O)N(CC(=O)O)Cc2ccc(OCCc3nc(-c4ccccc4)oc3C)cc2)cc1
inactive: outcome [2] | Potency [3] | Potency [4]

CCCCCN(CCCOC)C(=O)C(CCC(=O)O)NC(=O)c1ccc(Cl)c(Cl)c1 (stereo not drawn)
active: Potency [7] 19.5 µM
inactive: Potency [1] | outcome [8] | outcome [2] | Potency [3] | Potency [6]

CCCCC(CC)COC(=O)c1ccccc1C(=O)O (stereo not drawn)
active: Potency [7] 6.26 µM
inactive: Potency [1] | outcome [2] | Potency [3] | Potency [4]

C[C@@H]1CCC[C@H](C)N1CCCC(O)(c1ccccc1)c1ccccn1 (stereo partly drawn)
active: Potency [6] 0.871 µM
inactive: Potency [1] | outcome [8] | outcome [2] | Potency [3] | Potency [5] | Potency [7]

Cc1cc2nc3ccc(=[N+](C)C)cc-3sc2cc1N
active: Potency [10] 7.94 µM | Potency [5] 7.08 µM | Potency [6] 0.431 µM | Potency [7] 1.08 µM
inactive: outcome [2]

OC1(c2ccc(Cl)c(C(F)(F)F)c2)CCN(CCCC(c2ccc(F)cc2)c2ccc(F)cc2)CC1
active: Potency [5] 4.47 µM | Potency [6] 1.23 µM | Potency [7] 15.5 µM
inactive: Potency [1] | outcome [8] | outcome [2] | Potency [3]

Cc1ccc(C(=O)Oc2ccc(C(O)CNC(C)(C)C)cc2OC(=O)c2ccc(C)cc2)cc1 (stereo not drawn)
inactive: outcome [8] | outcome [2] | Potency [3] | Potency [4]

CCCC(=O)OCOC(=O)C1=C(C)NC(C)=C(C(=O)OC)C1c1cccc(Cl)c1Cl (stereo not drawn)
inactive: outcome [8] | outcome [2] | Potency [3] | Potency [5]
active: Potency [6] 16.2 µM | Potency [7] 2.04 µM

COC(=O)C1=C(C)NC(C)=C(C(=O)OCCc2ccc(N3CCN(C(c4ccccc4)c4ccccc4)CC3)cc2)C1c1cccc([N+](=O)[O-])c1 (stereo not drawn)
active: Potency [7] 0.55 µM
inactive: Potency [1] | outcome [8] | outcome [2] | Potency [3] | Potency [6]

CCCCCCCCCCCC[N+](C)(C)Cc1ccccc1
inactive: Potency [1] | outcome [8] | outcome [2] | Potency [4]
active: Potency [6] 0.195 µM | Potency [7] 15.5 µM

CN(C)CCCOC1(Cc2ccccc2)CCCCCC1
inactive: Potency [1] | outcome [8] | outcome [2] | Potency [3] | Potency [7]
active: Potency [6] 2.19 µM

O=c1[nH]sc2cc(Cl)ccc12
active: Potency [3] 3.55 µM
inactive: Potency [1] | outcome [8] | Potency [4] | Potency [5] | Potency [6]

C[C@H]1C[C@@H]2[C@H]([C@@H](O)C[C@@]3(C)[C@H]2CC[C@]3(O)C(=O)CO)[C@@]2(C)C=CC(=O)C=C12
inactive: Potency [1] | outcome [2] | Potency [4]

O=C(O)Cn1cnnn1
inactive: outcome [8] | outcome [2] | Potency [3] | Potency [5] | Potency [6] | Potency [7]

O=C1Nc2ccccc2C1(c1ccc(O)cc1)c1ccc(O)cc1
active: Potency [6] 19.5 µM | Potency [7] 4.36 µM
inactive: Potency [1] | outcome [8] | outcome [2] | Potency [3]

CC(C(=O)O)c1ccc(/C=C2\CCCCC2=O)cc1 (stereo not drawn)
inactive: Potency [1] | outcome [8] | outcome [2] | Potency [3] | Potency [5] | Potency [6] | Potency [7]

NCC[C@H](O)C(=O)N[C@@H]1C[C@H](N)[C@@H](O[C@H]2O[C@H](CN)[C@@H](O)[C@H](O)[C@@H]2O)[C@H](O)[C@@H]1O[C@H]1O[C@H](CO)[C@@H](O)[C@H](N)[C@@H]1O
inactive: activity change, negative = inhibition [1] 3.64% [at 0.505 µM] | activity change, negative = inhibition [8] 3.01% [at 0.575 µM] | activity change [2] 4.33% [at 0.0343 µM] | activity change, negative = inhibition [3] 3.05% [at 1.07 µM] | % pathology change, negative = correction [5] -0.271% [at 0.369 µM] | activity change, negative = inhibition [6] 10.7% [at 0.91 µM] | activity change, negative = inhibition [7] 1.19% [at 0.91 µM]

N#C/C(=C1/SC[C@@H](c2ccc(Cl)cc2Cl)S1)n1ccnc1
inactive: Potency [1] | outcome [2] | Potency [3] | Potency [5]
active: Potency [6] 0.0871 µM | Potency [7] 0.436 µM

CCCc1ccc(OCC(=O)N2CCN(C(=O)COc3ccc(CCC)cc3OC)CC2)c(OC)c1
active: Potency [5] 11.2 µM
inactive: outcome [8] | outcome [2] | Potency [3] | Potency [4] | Potency [6]

COCCc1ccccn1
inactive: Potency [1] | outcome [2] | Potency [3] | Potency [4] | Potency [6]

CN1Cc2cc(C(=O)N3CCC(C4CCNCC4)CC3)ccc2NC(CC(=O)O)C1=O (stereo not drawn)
inactive: Potency [1] | outcome [8] | outcome [2] | Potency [3] | Potency [5] | Potency [6] | Potency [7]

O=C(Nc1ccc(Cl)cc1)Nc1ccc(Cl)c(C(F)(F)F)c1
inactive: outcome [2] | Potency [3]
active: Potency [1] 12.6 µM | Potency [6] 13.8 µM | Potency [7] 11 µM
